Results taken from PubChem BioAssay AID504832 (National Center for Advancing Translational Sciences (NCATS), 2011).
About 18,000 (5.8%) of roughly 310,000 compounds were called active. Another 22% or so got no clear call; they are omitted. The call rests on the fitted dose curve; in most records, active means well fitted inhibition curve with a large enough effect; inconclusive means small, poorly fitted or top-dose-only effect, or another doubt; inactive means no such curve, though single readings can be large or run the other way. The list comes from a sample in which actives are over-represented; it also holds similar structures and randomly drawn compounds.

experiment: Primary qHTS for delayed death inhibitors of the malarial parasite plastid, 48 hour incubation; details: P. falciparum luciferase growth in erythrocytes; series mostly up to 28.7 µM; activity change, negative = inhibition: at the top concentration
How it was run: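 Parasite viability was followed by luminescence of a genomically integrated firefly luciferase. Cultures held 0.1% parasitemia at 2% hematocrit (final), incubated under 5% CO2 at 37 C.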
On the % scale 0 is the no-effect control and ±100 the full control effect; potency means the concentration at half of the fitted maximal effect.

Row | SMILES | activity change, negative = inhibition | Potency
1 | CCOc1ccc(CC(=O)NCCS(=O)(=O)N2CCN(c3ccccc3)CC2)cc1 | -14.8% (inactive) | 
2 | CCOc1ccc(NC(=O)c2cccc3c2C(=O)N(CC2CCCO2)C3)cc1 (configuration not stated) | -3.69% (inactive) | 
3 | Cn1cccc1C(=O)N1CCc2ccccc2C1 | 11.9% (inactive) | 
4 | O=C(O)C1CC=C(Cl)CC1C(=O)NCc1ccccc1 (configuration not stated) | 1.48% (inactive) | 
5 | C[C@H](NC(=O)c1nc[nH]c1C(=O)N[C@@H](C)C(=O)OC(C)(C)C)C(=O)OC(C)(C)C |  | 9.28 µM (active)
6 | COc1ccc(-c2nnc(SC(C)C#N)o2)cc1 (configuration not stated) | 27.5% (inactive) | 
7 | CCOC(=O)Cn1c(SC)nc2sc3c(c2c1=O)CC(C)(C)OC3 | 0.338% (inactive) | 
8 | COc1ccc(C(=O)OCC(=O)Nc2ccc3[nH]c(=O)[nH]c3c2)c(OC)c1OC | 2.5% (inactive) | 
9 | CN(C)CCCO/N=C(\c1ccccc1)c1ccncc1 | 2.21% (inactive) | 
10 | CN(C)P(=S)(Nc1ccccc1)C(Cl)(Cl)Cl (configuration not stated) |  | 11.7 µM (active)
11 | O=c1c2cc3c(=O)n(CC4CCCO4)c(=O)c3cc2c(=O)n1CC1CCCO1 (configuration not stated) | 0.809% (inactive) | 
12 | CC(Nc1nc(N2CCCC2)nc2ccccc12)c1ccccc1 (configuration not stated) |  | 3.7 µM (active)
13 | O=C(NCc1ccncc1)C1CCCN(S(=O)(=O)c2ccc(Br)cc2)C1 (configuration not stated) | -2.51% (inactive) | 
14 | CCC(C(=O)NCc1ccc(OC)cc1)n1nc(C)n2c(cc3occc32)c1=O (configuration not stated) | -0.531% (inactive) | 
15 | CNC(=O)c1sc(Nc2ccc(OCc3ccccc3)cc2)nc1C | -17.7% (inactive) | 
16 | Cc1cccc(CN2CCC(n3nccc3NC(=O)c3ccccc3C)CC2)n1 | 9.28% (inactive) | 
17 | COc1ccc(S(=O)(=O)NCc2ccc(C(=O)N(C)Cc3ccco3)cc2)cc1 | -0.0888% (inactive) | 
18 | CCC(C)(C)NC(=O)C(c1ccccn1)N(C(=O)c1csnn1)c1ccccc1 (configuration not stated) | 1.07% (inactive) | 
19 | O=C(CN1CCN(S(=O)(=O)c2ccc(Cl)s2)CC1)N1CCCCC1 | -8.33% (inactive) | 
20 | CC(=O)N(C)c1ccc(NC(=O)Nc2cccc3ccccc23)cc1 | 66.8% (inactive) | 
21 | Cc1ccccc1N1CC(C(=O)Nc2ccc3c(c2)OCO3)CC1=O (configuration not stated) | 5.88% (inactive) | 
22 | Cn1nc(C(C)(C)C)c([N+](=O)[O-])c1C(N)=O | 21.4% (inactive) | 
23 | CCc1ccc(NC(=O)Nc2ccncc2)cc1 |  | 13.1 µM (active)
24 | Cc1cccc(N2CCN(C(=O)c3ccccc3NC(=O)C3CCCCC3C(=O)O)CC2)c1 (configuration not stated) | -6.43% (inactive) | 

Row | SMILES | activity change, negative = inhibition | Potency
25 | O=C(Cc1ccccc1Cl)N1CCOCC1 | 36% (inactive) | 
26 | Cc1ccc2oc(C(=O)N3CCN(C)C[C@@H]3C(C)C)c(C)c2c1 | 3.18% (inactive) | 
27 | COC(=O)C1=C(c2ccc3ccccc3c2)C[C@@H]2CC[C@H]1N2C(=O)NCCO | 3.2% (inactive) | 
28 | CN(c1ccccc1)S(=O)(=O)c1ccc2[nH]c(=O)[nH]c2c1 | 12% (inactive) | 
29 | Cc1ccc(C(CNC(=O)Nc2ccccc2)N2CCN(C)CC2)cc1 (configuration not stated) | 6.15% (inactive) | 
30 | Cc1csc2nc(O)c(C(=O)NCCN3CCOCC3)c(=O)n12 | -13.4% (inactive) | 
31 | COCCCNc1nc2c(-c3cccc(C)c3)nnn2c2ccc(Cl)cc12 | -9.36% (inactive) | 
32 | O=C(Nc1cccc(-c2nc3ccccc3[nH]2)c1)c1ccc(C(=O)Nc2cccc(-c3nc4ccccc4[nH]3)c2)cc1 |  | 0.37 µM (active)
33 | O=C(NCc1ccncc1)C(=O)NCC1OCCN1S(=O)(=O)c1ccc(Br)cc1 (configuration not stated) | 9.05% (inactive) | 
34 | COC(=O)C1=C(c2ccccc2OCc2ccccc2)C[C@@H]2CC[C@H]1N2C(=O)NCc1ccc(OC)cc1 |  | 13.1 µM (active)
35 | CCOC(=O)c1cnc2ccc(F)cc2c1Nc1ccc2c(c1)OCCO2 |  | 9.28 µM (active)
36 | N#CC(C#N)=CN=c1ccn(Cc2ccc(Cl)cc2Cl)cc1 |  | 2.94 µM (active)
37 | CCOc1ccc(N(C)Cc2cc(=O)oc3ccc(OC)cc23)cc1 | -9.2% (inactive) | 
38 | Cc1ccccc1N1CCN(S(=O)(=O)c2ccc3ccccc3c2)CC1 | 15.2% (inactive) | 
39 | O=C(NCc1ccccn1)Nc1ccc(F)cc1 | 52.2% (inactive) | 
40 | O=C(Nc1ncccc1O)c1ccc(S(=O)(=O)N2CCCC2)cc1 |  | 3.29 µM (active)
41 | O=C1C(=O)N(CCCN2CCOCC2)C(c2ccc([N+](=O)[O-])cc2)/C1=C(\O)c1ccc2c(c1)OCCO2 (configuration not stated) | -15.6% (inactive) | 
42 | Cc1ccc2nc(-c3ccc(NC(=O)c4cccnc4)cc3)oc2c1 |  | 9.28 µM (active)
43 | COc1ccc(CNC(=O)C2CCN(S(C)(=O)=O)CC2)cc1 | 0% (inactive) | 
44 | CCSc1nc2sc3c(c2c(=O)n1-c1ccc(C)cc1)CCN(C)C3 |  | 2.62 µM (active)
45 | COc1ccc(N(CC(=O)Nc2ccc(F)c(F)c2)S(=O)(=O)c2c(C)[nH]c(=O)[nH]c2=O)cc1 | -8.61% (inactive) | 
46 | COc1ccc(C(C(=O)NC2CCCCC2)N(C(=O)CCl)c2ccccc2Cl)cc1 (configuration not stated) | 0.344% (inactive) | 
47 | O=C(Nc1ccncc1)c1c(F)cccc1F | 1.26% (inactive) | 
